Unmarked numbers belong to inactive results. No rule for the calls is given here.

This passage reports Potency results from PubChem BioAssay (NCATS).
Potency is read from the fitted curve at half-maximal effect.

This assay relates to HIV-1 nucleocapsid protein NCp7 (binding to TG oligonucleotide). In words: HIV Nucleocapsid (AID 346).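 Also: potency is for inhibitors that block NC binding and lower polarization.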 The conditions noted are these: HIV-1 NC / fluorescein-TGTGTGTG probe, fluorescence polarization. In outline: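 HIV-1 NC (100 nM) binding to fluorescein-labelled ssDNA TG4xF (10 nM) in Hepes pH 7.5, 250mM NaCl, 1uM ZnCl2, TCEP and 2-mercaptoethanol; compounds pin-transferred, 1 hr room temperature, fluorescence polarization read on CCD imager.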
As to `O=c1c(-c2ccc(F)c(F)c2)nc2cncnc2n1C1CC1`, the Potency is > 20 µM.
With `O=c1c(-c2ccc(Cl)cc2)nc2cncnc2n1Cc1ccc(F)cc1`, the Potency is > 20 µM.
The figure for `COCCn1c(=O)c(C)nc2cnc(Oc3cccc(Cl)c3)nc21` is > 4 µM.
The result for `COc1ccc(Oc2ncc3nc(-c4ccc(OC)cc4)c(=O)n(C)c3n2)cc1` reads > 20 µM.
As to `Cc1nc2cnc(N3CCOCC3)nc2n(C)c1=O`, the Potency is > 20 µM.
The figure for `COc1ccccc1CNc1ncnc2ccc(-c3c(C)noc3C)cc12` is > 20 µM; for `CN1CCN(c2ncc3nc(-c4cn(C)c5ccccc45)c(=O)n(Cc4cccs4)c3n2)CC1` it is > 20 µM.
With `COc1ccc(-c2nc3cnc(N(C)C)nc3n(Cc3ccc(F)cc3)c2=O)cc1`, the Potency is > 20 µM.
The figure for `Cn1cccc1C(=O)N1CCC2(CCCN(c3ccccc3)C2)CC1` is > 20 µM.
The figure for `CCNc1ncc2nc(-c3ccccc3)c(=O)n(C[C@H]3CCCO3)c2n1` is > 20 µM; for `O=C(c1csnn1)N1CCC2(CC1)CCN(c1cccc(-c3ccccc3)c1)CC2` it is > 20 µM; for `O=C(c1ccncc1)N1CCC2(CCN(Cc3ccncc3)CC2)CC1` it is > 20 µM.
On to `N#CCCn1c(=O)c(-c2ccccc2)nc2cnc(Nc3ccccc3)nc21`, for which the Potency is > 20 µM.
The figure for `O=S(=O)(c1ccccc1)N1CCC[C@@]2(CCN(c3cccc(-c4ccccc4)c3)C2)C1` is > 20 µM; for `N#Cc1cccc(NC(=O)N2CC[C@@]3(CCCN(S(=O)(=O)c4ccccc4)C3)C2)c1` it is > 20 µM; for `O=C(c1ccncc1)N1CCC2(CC1)CN(c1cccc(-c3ccccc3)c1)C2` it is > 20 µM.
For the compound `Cn1c(=O)c(-c2ccc(Cl)cc2)nc2cnc(N3CCOCC3)nc21`, the Potency is > 20 µM.
As for `CCNc1ncc2nc(-c3cc(F)cc(F)c3)c(=O)n(-c3ccccc3)c2n1`, the Potency was > 4 µM.
For the compound `COc1ccccc1CNc1nc(-c2ccc(C(=O)N(C)C)cc2)nc2ccccc12`, the Potency is > 20 µM.
With `O=C(Oc1ccccc1)N1CCC2(CC1)CCN(c1ccccc1)CC2`, the Potency is > 20 µM.
In the case of `Cn1cccc1C(=O)N1CCC2(CCN(C(=O)Nc3cccc(F)c3)CC2)CC1`, the Potency was > 20 µM.
For `COCCn1c(=O)cnc2cnc(OC)nc21`, the Potency is > 20 µM.
`COCCn1c(=O)c(-c2cc(F)cc(F)c2)nc2cnc(OC)nc21`: the Potency is > 20 µM.
Take `COc1ccccc1CN1CC[C@@]2(CCCN(C(=O)c3cnccn3)C2)C1`: the Potency is > 20 µM.
As for `COc1ccc2[nH]cc(CCNc3ncncc3-c3ccccc3OC)c2c1`, the Potency was > 20 µM.
The result for `Cc1noc(C)c1C(=O)N1CCC[C@@]2(CCN(C(=O)NC(C)C)C2)C1` reads > 20 µM; that for `Cc1cnc(CNc2ccnc(-c3cccc(NS(C)(=O)=O)c3)n2)cn1`, > 20 µM; that for `CN1CCN(c2ncncc2-c2ccoc2)CC1`, > 20 µM.
Regarding `O=C(c1cccc(F)c1)N1CCC2(CC1)CCN(c1cccc(-c3ccccc3)c1)CC2`, the Potency was > 20 µM.
The figure for `CN(C)c1nc(-c2cccc(NS(C)(=O)=O)c2)nc2ccccc12` is > 20 µM; for `COc1cccc(Cn2c(=O)c(-c3ccccc3)nc3cncnc32)c1` it is > 20 µM.
As to `Clc1ccccc1-c1cc(NCCN2CCOCC2)ncn1`, the Potency was > 20 µM.
As to `Cc1cccc(CNc2nc(-c3ccoc3)nc3ccccc23)c1`, the Potency was > 20 µM.
The result for `COc1cccc(-c2cc(NCc3cccnc3)ncn2)c1` reads > 20 µM.
The figure for `COCCn1c(=O)c(-c2cccs2)nc2cnc(Oc3cccc(Cl)c3)nc21` is > 20 µM; for `COc1ccc(C(=O)N2CCC3(CCCN(c4ccncc4)C3)CC2)cc1` it is > 20 µM.
Regarding `CN(C)C(=O)c1ccc(-c2cncnc2Nc2ccccc2)cc1`, the Potency is > 20 µM.
The result for `FC(F)(F)c1ccccc1-c1nccc(NCCN2CCOCC2)n1` reads > 20 µM; that for `Clc1ccccc1-c1cc(NCc2ccccc2)ncn1`, > 20 µM.
Take `CN(C)c1ncc2nc(-c3ccc(Cl)cc3)c(=O)n(C)c2n1`: the Potency is > 20 µM.
